Assay outcomes from PubChem BioAssay.
KDM5B inhibitor = inhibitors of human KDM5B histone demethylase; Q9UGL1; KDM5B demethylase, FDH-coupled NADH fluorescence (FDH is formaldehyde dehydrogenase); Potency, µM (titrated, usually from 57.7 µM), usual class: inhibitors; 2.6% of 220,000 active; AID 1347165; active = well fitted inhibition curve with a large enough effect; note: nearly all actives have a fitted effect of over 70% in size
Target sequence (Q9UGL1 whole entry, looked up): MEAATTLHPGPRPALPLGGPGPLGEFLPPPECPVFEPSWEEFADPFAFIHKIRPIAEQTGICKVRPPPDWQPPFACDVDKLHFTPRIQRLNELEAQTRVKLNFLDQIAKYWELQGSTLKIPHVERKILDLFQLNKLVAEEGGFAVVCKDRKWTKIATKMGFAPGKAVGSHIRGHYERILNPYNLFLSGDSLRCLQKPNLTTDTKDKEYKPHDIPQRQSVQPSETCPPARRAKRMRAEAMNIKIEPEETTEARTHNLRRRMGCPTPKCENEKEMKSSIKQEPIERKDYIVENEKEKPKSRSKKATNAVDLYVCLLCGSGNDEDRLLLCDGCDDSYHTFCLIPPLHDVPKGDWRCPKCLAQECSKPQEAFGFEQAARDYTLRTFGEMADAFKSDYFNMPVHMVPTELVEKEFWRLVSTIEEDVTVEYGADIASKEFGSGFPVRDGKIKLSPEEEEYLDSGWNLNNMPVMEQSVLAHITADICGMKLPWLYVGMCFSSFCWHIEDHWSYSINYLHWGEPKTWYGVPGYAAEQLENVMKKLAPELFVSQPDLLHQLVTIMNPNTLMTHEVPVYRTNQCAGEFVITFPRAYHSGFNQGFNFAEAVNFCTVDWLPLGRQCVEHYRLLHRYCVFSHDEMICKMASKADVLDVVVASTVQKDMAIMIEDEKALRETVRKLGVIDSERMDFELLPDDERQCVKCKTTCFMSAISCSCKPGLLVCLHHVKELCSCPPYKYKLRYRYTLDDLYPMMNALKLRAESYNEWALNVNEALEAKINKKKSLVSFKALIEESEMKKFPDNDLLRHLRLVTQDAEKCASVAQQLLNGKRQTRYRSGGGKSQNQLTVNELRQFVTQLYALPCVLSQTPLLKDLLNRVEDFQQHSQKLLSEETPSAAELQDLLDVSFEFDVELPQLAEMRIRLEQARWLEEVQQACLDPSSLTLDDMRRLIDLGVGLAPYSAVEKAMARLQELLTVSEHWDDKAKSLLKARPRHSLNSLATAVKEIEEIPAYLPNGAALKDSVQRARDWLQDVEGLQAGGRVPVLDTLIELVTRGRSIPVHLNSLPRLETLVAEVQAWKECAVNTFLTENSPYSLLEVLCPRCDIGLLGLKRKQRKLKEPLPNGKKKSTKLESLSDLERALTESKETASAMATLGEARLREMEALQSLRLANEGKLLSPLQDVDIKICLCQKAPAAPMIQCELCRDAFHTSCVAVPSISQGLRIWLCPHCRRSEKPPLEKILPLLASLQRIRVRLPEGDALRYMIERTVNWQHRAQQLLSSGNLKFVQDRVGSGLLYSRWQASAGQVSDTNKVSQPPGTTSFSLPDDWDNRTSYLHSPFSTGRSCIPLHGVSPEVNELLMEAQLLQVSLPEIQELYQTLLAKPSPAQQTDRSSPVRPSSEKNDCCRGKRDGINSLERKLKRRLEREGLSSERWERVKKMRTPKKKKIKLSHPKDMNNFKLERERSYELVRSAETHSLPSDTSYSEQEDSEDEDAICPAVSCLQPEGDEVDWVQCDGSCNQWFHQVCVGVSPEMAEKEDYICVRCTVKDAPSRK
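Measured: NADH fluorescence change, 30 min, RT. System: KDM5BΔAP 200 nM final, H3K4me3 peptide, α-KG, Fe(II), ascorbate, NAD⁺ plus FDH, pH 7.5 HEPES. Compounds: titrated, 10 min pre-incubation with enzyme.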
Each line names hits and unclear results; the compound was inactive in the other large screens; ! = not active in a repeat. The entries come from a sample that favours hits as a whole.

Cc1nn(C)c(C)c1CC(=O)NCc1cccnc1N1CCOCC1	none
COc1cccc(CCNC(=O)c2c(C)noc2-c2cc(OC)cc(OC)c2)c1	none
CSCCNC(=O)c1cc(Br)cn2ccnc12	KDM5B inhibitor 35µM
CC(OC(=O)c1cncc(Br)c1)C(=O)C12CC3CC(CC(C3)C1)C2 (centres undefined)	none
O=C(O)C/C(=C/c1ccc(Br)s1)c1nc2ccccc2o1	none
Cc1ccc(-c2nc(-c3ccc(C(C)(C)C)cc3)c(C)s2)cc1	none
Cc1ccc2[nH]c(=O)cc(C(=O)N3CCOC(CCCC(C)C)C3)c2c1 (centres undefined)	KDM5B inhibitor 28.2µM
COc1ccc(NC(=O)c2ccc3c(c2)C2(CCCN(C)C2)CN3Cc2cccnc2)cc1 (centres undefined)	none
CCCCOc1ccc2c(=O)c(-c3cc(C(=O)OC)oc3C)c(C)oc2c1	none
COc1ccccc1CCC(=O)N1CCC2(CC1)N(c1ccccc1)C(=O)CS2(=O)=O	none
O=C(Nc1ccc(Cl)cc1)c1nc2c(o1)CCN(Cc1cccc(F)c1F)CC2	KDM5B inhibitor 35µM
Cc1ccc(C)c(C(=O)Nc2ccc(N(C)C)cc2)c1	none
COc1nccnc1NC1CCN(C(=O)Cc2cccs2)CC1	KDM5B inhibitor 32µM
O=C1CCCCC(C(=O)NCCCn2cccn2)N1 (centres undefined)	none
Clc1ccc(CNCCOc2ccccn2)cc1	none
CCCOc1nccnc1NC1CCN(S(=O)(=O)C2CC2)CC1	KDM5B inhibitor 15.8µM
COc1ccc(-c2cc(C(=O)N3CCC3)c3ccccc3n2)cc1	none
COc1cccc(CN2CCC3(CC2)COc2ccccc2CN3)c1	none
COc1ccc(NC(=O)c2ccc3c(c2)NC(C)(COCC2CC2)CO3)cc1OC (centres undefined)	none
COc1ccccc1-c1ccc2ncc(Nc3cc(F)cc(N4CCOCC4)c3)n2n1	none
CN1CCOc2c(C(=O)NCc3cnn(C)c3)cc(-c3cccnc3)cc21	none
Cc1cccc(C(=O)N2CCC3(CC2)CC(Cc2ccc(F)cc2)CCO3)c1 (centres undefined)	none
CCOc1ccccc1CNC(=O)c1cc(NC(C)=O)cc2nc(C)ccc12	KDM5B inhibitor 14.1µM
O=C1c2cnc(-c3ccsc3)nc2OCCN1c1ccccc1	none
CCNc1ncnc2sc3c(c12)CCN(Cc1ccc[nH]1)C3	KDM5B inhibitor 28.2µM
O=C(NC1CCN(c2cc(-c3cccs3)[nH]n2)C1)c1ccccc1Br (centres undefined)	KDM5B inhibitor 25.1µM
O=C(OCc1ccccc1)c1ccccc1C(=O)c1ccccc1	none
Oc1ccccc1CN1C[C@H](O)C[C@H]1c1nc(-c2ccccc2)no1	none
Cc1cc(C)nc(SCc2ccc(-c3nc(C4CCOC4)no3)o2)n1 (centres undefined)	none
COCCNC(=O)c1nc(-c2cccnc2)c2ccccn12	none
Cc1nn2c(c1-c1ccccc1-c1ccccc1)N(C(=O)c1ccn(C)n1)CCC2	none
COc1ccc(-c2nc(-c3c[nH]c(C(=O)N4CCCC4)c3)cs2)cc1	none
Cc1cccc2ncc(C(=O)NCc3cc4n(n3)CCCNC4)c(=O)n12	KDM5B inhibitor 28µM
COCCNC(=O)c1cc(-c2cnn(Cc3ccccc3)c2)cc2ncn(C)c12	KDM5B inhibitor 35µM
CC(C)NC(=O)NC(=O)CN(C)Cc1cccc(C#N)c1	none
COc1ccc(OCC2(C)COc3ccc(C(=O)Nc4ccn(C)n4)cc3N2)cc1 (centres undefined)	KDM5B inhibitor 32µM
CN1CCC(Nc2ncc(C(C)(C)C(=O)O)c(N3CCOCC3)n2)CC1	none
CCc1ccc(S(=O)(=O)N2CCC(Oc3ncccc3C(=O)N3CCOCC3)C2)cc1 (centres undefined)	none
O=C(NCc1ccc(Cl)nc1)c1cn2c(n1)CN(C(=O)c1ccccc1F)CC2	none
O=C(NCCc1ccc(Cl)cc1)c1cc(Br)cn2ccnc12	KDM5B inhibitor 32µM!
Cc1noc(-c2ccc(C(C)(C)C)cc2)c1C(=O)NCCOc1ccccc1	none
O=C1CCCC2=C1C(c1c(Cl)cccc1Cl)n1nnnc1N2 (centres undefined)	none
O=C(c1cc2n(n1)CC(c1ccc(Br)cc1)OC2)N1CCOCC1 (centres undefined)	none
COc1ccc(S(=O)(=O)N2CCN(C)CC2)cc1NC(=O)c1ccc(CN2CCCC2=O)cc1	none
Cc1cccc(C(CC(=O)Nc2ccc(-c3ccno3)cc2)n2cccc2)c1 (centres undefined)	none
COc1cc(NC(=O)C(C)n2nc(-c3ccccc3)c3c(c2=O)CCCC3)cc(OC)c1 (centres undefined)	none
CN(C)C[C@@H]1CN(C2CCOCC2)C[C@H]1NC(=O)c1cccc(Cl)c1	none
CC(C)C(NC(=O)c1ccccc1F)C(=O)NCc1cnn(-c2ccccc2)c1 (centres undefined)	none
CC(NC(=O)c1cc2n(n1)CC(c1ccc(Cl)cc1)OC2)c1ccccc1 (centres undefined)	none
COC(=O)NCCc1ccncc1	none
COc1ccc(CN[C@H]2[C@H](O)[C@H](O)C[C@@H]2c2ccc(C(F)(F)F)nc2)cc1	none
COc1ccc(NC(=O)C(C)Nc2ccc3oc(C)nc3c2)cc1OC (centres undefined)	none
CCCn1c(=O)c2sc(N3CCCC3)nc2n(CC(=O)Nc2cc(C)ccc2OC)c1=O	none
CCOC(=O)CCNC(=O)c1cc(F)ccc1Br	none
O=C1N(c2ccccc2)c2ccccc2C12CCN(Cc1ccsc1)C2 (centres undefined)	none
COc1ccc(C2(C(=O)NC3CCc4n[nH]c(=O)n4CC3)CC2)cc1 (centres undefined)	none
O=C1Cc2c(-c3cccc(N4CCOCC4)c3)n[nH]c2CN1CCOc1ccccc1	none
Cn1cccc1C(=O)N1CC(Oc2cccc(-c3nc(-c4ccccc4)no3)c2)C1	KDM5B inhibitor 31.6µM
Cc1ccc(C#N)c(N2CCCC(c3nnc(Cn4cccn4)n3C)C2)n1 (centres undefined)	KDM5B inhibitor 28µM
CCn1c(CO)nnc1C1CC(NC(=O)c2cnn3cc(C)cnc23)C1 (centres undefined)	KDM5B inhibitor 28µM!
O=S1OCCSc2sc(=S)sc2SCCO1	none
CC(C)c1noc(C(C)Sc2cc(C(N)=O)c3ccccc3n2)n1 (centres undefined)	none
c1ccc(-c2cc3c(cn2)CN(Cc2ccc4[nH]ccc4c2)CCN3)cc1	none
O=C(COC(=O)c1cc2ccccc2oc1=O)NC1CCCCCC1	none
O=C1c2cnc(-c3cc4ccccc4o3)nc2OCCN1CC1CC1	none
Cc1ccc(C)c(C(=O)N2CCOC(CCCc3ccccc3)C2)c1 (centres undefined)	none
CCOc1ccc(NC(=O)c2nn(Cc3ccccc3)c(=O)c3ccccc23)cc1OC	none
Nc1ccc(C(F)(F)F)c(C(F)(F)F)c1	none
Fc1cccc(-c2cnc(Nc3cncnc3)c3c2CCO3)c1	none
O=C(c1cccs1)N1CCC(Cc2nc(C3CC3)n[nH]2)CC1	none
O=C(NCCc1ccccc1)c1ccc2c(c1)CCN2S(=O)(=O)c1ccccc1	none
Cc1ccccc1-c1nc2cnccn2c1NCCC(=O)N1CCC(C)CC1	KDM5B inhibitor 28.2µM
CCCCn1c(=O)n(CC(=O)Nc2ccccc2)c(=O)c2c1ncn2Cc1ccco1	none
N#Cc1ccccc1CN1CCCCCCNC(=O)[C@@H]2C[C@@H](C(=O)N3CCc4ccccc4C3)C[C@@H]21	KDM5B inhibitor 20µM
COc1ccc(Nc2nc(N3CCOCC3)c3nccnc3n2)cc1OC	none
COc1ccc(-c2cnc(C)o2)cc1S(=O)(=O)Nc1cccc(Br)c1	none
CC1(C(=O)NCc2cccc(F)c2)CCCc2cnc(Nc3cccnc3)nc21 (centres undefined)	none
CN(c1cc(=O)c2ccnc(-c3ccc(O)c(F)c3)c2o1)C1CCOCC1	KDM5B inhibitor 32µM
O=C1[C@H]2CN(Cc3ccccc3Cl)C[C@H]2C(=O)N1CCN1CCc2ccccc2C1	none
